Sampled rows, rich in hits. Any-hit rate of the full collection: about 3.5%.
MITF primary – human MITF inhibition, primary screen; O75030; AlphaScreen MITF homodimerization, bead proximity signal; inhibition, % at 2.6 µM; 0.91% of 650,000 active; AID 1259374; in the data active = inhibition above about 50%
FBW7 act – human FBW7 E3 ligase activation, primary screen | AID 1259310 | normalized activity (activation), % at 26.1 µM | Q969H0 | 0.13% of 650,000 active | AlphaScreen FBW7–phospho-cyclin E peptide binding, activator screen; in the data active = normalized activity above about 1.9%;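 note: purified mutant Fbw7 with reduced substrate affinity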
Target sequence (Q969H0 whole entry, looked up): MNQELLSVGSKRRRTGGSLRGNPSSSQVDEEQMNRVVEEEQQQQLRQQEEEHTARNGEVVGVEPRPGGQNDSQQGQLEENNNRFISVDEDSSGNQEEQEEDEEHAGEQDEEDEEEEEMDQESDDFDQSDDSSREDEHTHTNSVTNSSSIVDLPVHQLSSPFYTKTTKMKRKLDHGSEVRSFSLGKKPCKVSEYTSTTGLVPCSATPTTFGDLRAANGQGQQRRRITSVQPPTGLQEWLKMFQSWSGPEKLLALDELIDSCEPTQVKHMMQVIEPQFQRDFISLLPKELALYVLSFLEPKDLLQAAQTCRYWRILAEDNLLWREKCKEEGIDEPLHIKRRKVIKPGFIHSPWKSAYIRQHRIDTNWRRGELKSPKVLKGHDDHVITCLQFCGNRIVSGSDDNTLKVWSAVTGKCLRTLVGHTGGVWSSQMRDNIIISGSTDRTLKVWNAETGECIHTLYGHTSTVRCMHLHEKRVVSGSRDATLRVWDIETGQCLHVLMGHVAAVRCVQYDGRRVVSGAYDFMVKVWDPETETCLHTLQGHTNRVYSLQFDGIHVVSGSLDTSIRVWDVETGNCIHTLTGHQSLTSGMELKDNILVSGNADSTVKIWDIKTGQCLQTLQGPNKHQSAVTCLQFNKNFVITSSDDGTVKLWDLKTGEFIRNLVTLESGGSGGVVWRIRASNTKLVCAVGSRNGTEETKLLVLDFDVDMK
GPR151 activ – activates the human receptor GPR151. PathHunter beta-arrestin GPR151 cells, luminescence. activation, % at 11.2 µM. Q8TDV0. 1% of 650,000 active; in the data active = activation above about 4.9%
TEAD-YAP block – TEAD-YAP interaction inhibition; AID 1259422; 1.4% of 640,000 active; inhibition, % at 9.12 µM; HEK-TIYL cells, TEAD-Gal4/YAP UAS-luciferase luminescence; in the data active = inhibition above about 32%
GPR151 conf act – human GPR151 activation, confirmation screen; shares compounds with GPR151 activ; GPR151 PathHunter beta-arrestin cells, luminescence, 90 min; % of EA-reagent control over plate median; activation, % at 11.2 µM; 6,700 tested, under 10 active; AID 1508609;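 active = mean percent activation across replicates above the confirmation screen cutoff of 4.91%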
GPR119 counter – GPR119 activation, counter-screen for GPR151 activators. shares compounds with GPR151 activ. GPR119 PathHunter beta-arrestin cells, luminescence, 90 min; 0 = compound-well median, 100 = enzyme-acceptor control. activation, % at 11.2 µM. 0.3% of 6,700 active;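 active = mean percent activation in the counterscreen above 29.09%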;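 note: counterscreen on off-target GPR119 to flag nonselective hits from the GPR151 activator screen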
Of the large screens only hits and unclear results are named; the others gave an inactive call (follow-up assays come after a bar, where shown); ! = repeats disagree.

NS(=O)(=O)c1ccc(CCNC(=O)c2cccc(-n3c(=S)[nH]c4cc(Cl)ccc4c3=O)c2)cc1	none
COC(=O)C1=C(O)/C(=C/c2cc(C)n(-c3cc(C)ccc3C)c2C)N=C1C	GPR151 activ 5.2 | GPR151 conf act inactive | GPR119 counter inactive
COc1cccc(NC(=O)Cc2noc3ccccc23)c1	none
O=C(NCCCO)c1cccc([N+](=O)[O-])c1	GPR151 activ 5.1 | GPR151 conf act inactive | GPR119 counter inactive
CCN1/C(=C/c2ccc3cc(OC)ccc3[n+]2CC)Sc2cc(C)c(C)cc21	GPR151 activ 10.6, TEAD-YAP block 66.7 | GPR151 conf act inactive | GPR119 counter inactive
O=C(O)CCCCCN1C(=O)C(O)=C(C(=O)/C=C/c2ccccc2)C1c1ccccc1Cl (stereo not given)	GPR151 activ 5.0 | GPR151 conf act inactive | GPR119 counter inactive
CC(Oc1ccc(Br)cc1)c1nc(-c2ccccn2)no1 (stereo not given)	none
NC(=O)c1c(NC(=O)Cn2nnc(-c3ccccc3Cl)n2)sc2c1CCCC2	GPR151 activ 6.4 | GPR151 conf act inactive | GPR119 counter inactive
COc1ccc(NC(=O)CN(C)S(=O)(=O)c2ccc(Cl)cc2)cc1Cl	GPR151 activ 10 | GPR151 conf act inactive | GPR119 counter inactive
CC1=C(C(=O)OCc2ccc3c(c2)OCO3)C(c2cc3c(cc2Br)OCO3)NC(=O)N1 (stereo not given)	none
FC(F)(F)c1ccc(Cn2cnc3c(NCc4cccc(C(F)(F)F)c4)nc(Nc4nccc5ccccc45)nc32)cc1	GPR151 activ 5.6 | GPR151 conf act inactive | GPR119 counter inactive
c1cnc(SCCCOc2ccc3ccccc3c2)nc1	none
C=CCOc1ccccc1CN1CCN(Cc2ccsc2)C(CCO)C1 (stereo not given)	GPR151 activ 6.1 | GPR151 conf act inactive | GPR119 counter inactive
COc1ccc(OC)c(NC(=O)CCNS(=O)(=O)c2ccc3c(c2)oc(=O)n3C)c1	GPR151 activ 5.1 | GPR151 conf act inactive | GPR119 counter inactive
Cc1ccc2nc(-c3ccc(C)c(C)c3)cc(C(=O)OCC(=O)c3ccc([N+](=O)[O-])cc3)c2c1	GPR151 activ 5.6 | GPR151 conf act inactive | GPR119 counter inactive
COc1ccc(C2C(C(C)=O)=C(O)C(=O)N2CCO)c(OC)c1 (stereo not given)	none
CCN(CC)c1ccc(NC(=O)C2C3CCCCC32)cc1 (stereo not given)	none
CCc1noc(C)c1C(=O)OCC(=O)Nc1cc(C)on1	GPR151 activ 5.3 | GPR151 conf act inactive | GPR119 counter inactive
O=C(NC(=S)NCc1ccco1)c1cc([N+](=O)[O-])ccc1N1CCOCC1	GPR151 activ 7.4 | GPR151 conf act inactive | GPR119 counter inactive
CCSc1nnc(NC(=O)c2c(F)cccc2F)s1	none
COc1ccc(C(=O)OCC(=O)c2ccc([N+](=O)[O-])cc2)cc1	none
O=C(Nn1c(-c2ccc(F)cc2)nc2ccccc2c1=O)c1cncc(Br)c1	GPR151 activ 5.5 | GPR151 conf act inactive | GPR119 counter inactive
Cc1oc(C2CC2)cc1C(=O)N1CCC2(CC1)NC(=O)c1ccccc1O2	none
O=C(Nc1ccc(F)cc1)Nc1nnc(SCc2ccccc2)s1	GPR151 activ 5.0 | GPR151 conf act inactive | GPR119 counter inactive
Cc1c(NC(=O)C(C)N2C(=O)C3C4CCC(C4)C3C2=O)ccc(Br)c1Cl (stereo not given)	GPR151 activ 13 | GPR151 conf act inactive | GPR119 counter inactive
COc1cc2nc(Nc3ccccn3)nc(Nc3cc(OC)c(OC)c(OC)c3)c2cc1OC	GPR151 activ 7.3 | GPR151 conf act inactive | GPR119 counter inactive
CCNC(=S)NCCc1ccc(Cl)cc1	GPR151 activ 5.5 | GPR151 conf act inactive | GPR119 counter inactive
O=C1Cc2ccccc2N1c1ccccc1	GPR151 activ 9.9 | GPR151 conf act inactive | GPR119 counter inactive
Cc1ccc(C(=O)NN=C2CCN(C)CC2)cc1	none
CCC(=O)/C=C1/Sc2ccc(OC)cc2N1CCO	none
CCC(C)c1ccccc1NS(=O)(=O)Cc1ccccc1 (stereo not given)	GPR151 activ 5.8 | GPR151 conf act inactive | GPR119 counter inactive
COc1ccc(-n2ncc3c(N4CCCC4)ncnc32)cc1	none
Cc1ccc(NC(=O)COC(=O)CCc2ccco2)cc1C	GPR151 activ 6.3 | GPR151 conf act inactive | GPR119 counter inactive
CCCCOc1ccc(C(=O)Nc2ccc3c4c(cccc24)C(=O)N3CC)cc1	none
Cc1nc(C)n(CC(=O)N2CCCC(C(=O)c3ccc(-c4ccccc4)c(F)c3)C2)n1 (stereo not given)	none
COC(=O)c1c(NC(=O)c2ccco2)sc(C(=O)Nc2cccc(C)c2)c1C	GPR151 activ 6.4 | GPR151 conf act inactive | GPR119 counter inactive
CSC1=NSC2=NC(=O)/C(=C\c3ccc(C)o3)C(=N)N12	none
CCOc1ccc(/C=C2\SC(=S)N(CC(=O)Nc3ccc(O)cc3)C2=O)cc1	GPR151 activ 5.7 | GPR151 conf act inactive | GPR119 counter inactive
CCOc1cc(CN2CCCCC2)ccc1OC	none
N#CCn1cnc2c(nnn2-c2cccc(F)c2)c1=O	GPR151 activ 6.1 | GPR151 conf act inactive | GPR119 counter inactive
O=C(N/C(=C/c1ccccc1)C(=O)N1CCCCCCC1)c1ccccc1	none
COc1ccc(-c2noc(CSCC(=O)NC3CCCCCC3)n2)cc1OC	none
COc1ccc(CN(C)CC(=O)Nc2ccc(C(N)=O)cc2)c(OC)c1OC	GPR151 activ 5.0 | GPR151 conf act inactive | GPR119 counter inactive
CCN(CC)C(=O)C1CCCN(Cc2ccc(C)o2)C1 (stereo not given)	none
COc1ccccc1Nc1nc(-c2ccncc2)cs1	none
Clc1ccc(-c2cnn3c(NCCc4ccccn4)ccnc23)cc1	none
O=C(NCCCN1CCOCC1)C(Cc1ccccc1)NS(=O)(=O)c1ccc(F)cc1 (stereo not given)	none
O=C(/C=C\Nc1cccc(Br)c1)c1ccccc1	none
COCc1nc2ccccc2n1CCc1noc(-c2ccc(OC)cc2)n1	none

Assay outcomes: PubChem, The Scripps Research Institute Molecular Screening Center
